Records with an inconclusive call do not appear. Activity calls are given as the source filed them. Calls come from the whole dose curve. Bridge positions count the residues as written; N and C are the ends. Square brackets hold non-standard residues; d marks the D form. Peptide text beside a SMILES is read from it. hArg = N=C(N)NCCCC[C@H](N)C(=O)O; Mpa = O=C(O)CCS
target: Beta-2 adrenergic receptor (Homo sapiens) (UniProt P07550); assay: Adrenergic beta2 receptor (ADRB2) small molecule antagonists, cell-based qHTS assay (AID 1963592); conditions: CHO-ADRB2 cells, isoproterenol-stimulated cAMP HTRF ratio, 0.5 h; series mostly up to 92.4 µM; activity change, negative = inhibition: at the top concentration; note: nearly all actives have a fitted effect of over 50% in size
From the text: U.S. Tox21 Program National Center for Advancing Translational Sciences [NCATS] Division of Preclinical Innovation [DPI] U.S. Environmental Protection Agency [EPA] National Institutes of Environmental Health Sciences [NIEHS] National Toxicology Program [NTP] U.S. Food and Drug Administration [FDA] Tox21 Assay Overview: Beta adrenergic receptors (Beta-ARs) belong to the G-protein coupled receptor (GPCR) superfamily, includes three subtypes - beta1, beta2, and beta3. Beta1-AR is the predominant receptor subtype expressed in the heart, and beta2-AR is expressed in the kidney, lung, blood vessel and in the heart, and beta3 is found in the adipocytes. Beta1 and 2 ARs couple to Gs protein and elevate cyclic adenosine mono phosphate (cAMP), which activates protein kinase A and leads to the downstream signaling responsible for the physiological actions. Beta-AR agonists or antagonists are the most prescribed therapeutic agents for heart failure and asthma, and these were one of the first target receptors for the rational drug design. Tox21 10K compound library was screened using the cAMP-Gs dynamic assay (Cisbio Bioassays, Shelton, CT) to identify agonists/antagonists of the Gs-coupled human adrenergic, beta2 receptor (ADRB2) in the CHO-ADRB2 cell line (Codex BioSolutions, Inc. Gaithersburg, MD), which stably over-expresses ADRB2. The principle of cAMP-Gs dynamic assay is based on HTRF technology, which facilitates the fluorescence resonance energy transfer (FRET) between donor Europium cryptate and acceptor d2-labeled cAMP. The cAMP generated within cells competes with the red acceptor, d2-labled cAMP, for binding to the monoclonal anti-cAMP-cryptate (Europium donor). An increase in intracellular cAMP leads to the disruption of FRET signal, and the signal is inversely proportional to the cAMP concentration. Propranolol HCl (Sigma-Aldrich, St. Louis, MO) was used as a positive control in the screening.
Tox21 Assay Protocol Summary: CHO-ADRB2 cells were dispensed at 1,000/well in 4uL assay medium into white/solid 1536-well plates (Greiner Bio-One North America Inc., Monroe, NC) using a Multidrop Combi dispenser (ThermoFisher Scientific, Waltham, MA). The assay plates were incubated at 37C and 5% CO2 for an overnight (18-20hr). Then positive control and test compounds dissolved in DMSO were transferred to the assay plates at 23nL using a Pintool station (Wako, San Diego, CA). Following the compound and positive control transfer, 1uL agonist-stimulation mix containing 1nM Isoproterenol HCl, 100uM IBMX and 25uM Ro-20-1724 was added to each well of the assay plates using BioRAPTR Flying Reagent Dispenser (FRD, Beckman Coulter, Brea, CA). The assay plates were incubated at room temperature for 0.5hr. Then 2.5ul each d2-labled cAMP and anti-cAMP-cryptate solutions were added separately to each well of the assay plates using an FRD and the assay plates were incubated at room temperature for 1hr. The fluorescence signal was measured at two different wavelengths (665nm and 615nm) using an Envision plate reader (Perkin Elmer, Shelton, CT). Data were expressed as the ratio of 665 nm/615 nm.
% is set by controls: 0 for no effect and ±100 for the full control effect; potency is the fitted concentration of half-maximal effect.

Beta-2 adrenergic receptor (Homo sapiens), sequence (P07550 whole entry, looked up): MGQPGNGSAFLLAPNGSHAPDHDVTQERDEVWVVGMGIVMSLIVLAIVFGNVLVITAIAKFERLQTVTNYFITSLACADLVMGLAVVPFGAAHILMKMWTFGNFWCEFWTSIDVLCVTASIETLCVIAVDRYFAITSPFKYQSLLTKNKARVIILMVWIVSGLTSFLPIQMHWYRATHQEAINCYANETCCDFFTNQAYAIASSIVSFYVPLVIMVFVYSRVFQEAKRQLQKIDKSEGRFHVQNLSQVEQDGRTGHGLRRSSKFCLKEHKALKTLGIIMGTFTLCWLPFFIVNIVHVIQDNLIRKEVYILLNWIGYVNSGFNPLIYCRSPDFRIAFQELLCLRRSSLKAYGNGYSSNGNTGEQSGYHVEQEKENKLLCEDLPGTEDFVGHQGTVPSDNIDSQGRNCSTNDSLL

Row | Structure (SMILES) | activity change, negative = inhibition | Potency
1 | CCC(=O)Oc1ccc(/C(CC)=C(\CC)c2ccc(OC(=O)CC)cc2)cc1 | -3.52% (inactive) | –
2 | CSc1ccc2c(c1)C(N1CCN(C)CC1)Cc1ccccc1S2 (stereo not given) | -17.3% [at 42.5 µM] (inactive) | –
3 | O=C(Cl)c1ccc(F)c(Cl)c1 | -7.73% (inactive) | –
4 | CN(C)C(=O)C(CCN1CCC(O)(c2ccc(Cl)cc2)CC1)(c1ccccc1)c1ccccc1 | – | 11.9 µM (active)
5 | c1ccc2c(c1)CCCC2C1=NCCN1 (stereo not given) | 3.15% [at 42.5 µM] (inactive) | –
6 | CCOc1nc2cccc(C(=O)OC(C)OC(=O)OC3CCCCC3)c2n1Cc1ccc(-c2ccccc2-c2nn[nH]n2)cc1 (stereo not given) | -15.5% (inactive) | –
7 | CCCCOC(=O)c1ccccc1 | 3.29% (inactive) | –
8 | CCNc1nc(NC(C)CC)nc(OC)n1 (stereo not given) | 1.23% (inactive) | –
9 | CCCCOCCOC(=O)COc1nc(Cl)c(Cl)cc1Cl | -14.5% (inactive) | –
10 | CC(C)(C)C(O)/C=C/c1ccc2c(c1)OCO2 (stereo not given) | -22.7% [at 42.5 µM] (inactive) | –
11 | O=[N+]([O-])c1ccc(O)cc1C(F)(F)F | -16.9% (inactive) | –
12 | FC1(F)C(F)(F)C(F)(F)C2(F)C(F)(F)C(F)(F)C(F)(F)C(F)(F)C2(F)C1(F)F (stereo not given) | -0.863% [at 42.5 µM] (inactive) | –
13 | CCOC(=O)/C=C(C)/C=C/C=C(C)/C=C/c1c(C)cc(OC)c(C)c1C | -2.21% [at 42.5 µM] (inactive) | –
14 | COc1ccc(OC(F)(F)F)cc1CN[C@H]1CCCN[C@H]1c1ccccc1 | 1.9% (inactive) | –
15 | CS(=O)(=O)CCNCc1ccc(-c2ccc3ncnc(Nc4ccc(OCc5cccc(F)c5)c(Cl)c4)c3c2)o1 | -0.632% [at 42.5 µM] (inactive) | –
16 | Cc1ccc2c(Br)cc(Br)c(O)c2n1 | 8.7% [at 42.5 µM] (inactive) | –
17 | CCCOC(=O)c1c(Cl)c(Cl)c(Cl)c(Cl)c1C(=O)OCCC | 1.27% (inactive) | –
18 | COc1cc(S(=O)(=O)Nc2ccccc2)c(OC)cc1N | -8.28% (inactive) | –
19 | Cc1nn(C)c(Oc2ccccc2)c1/C=N/OCc1ccc(C(=O)OC(C)(C)C)cc1 | 1.43% (inactive) | –
20 | O=C(O)CCCCCCCCCC(=O)O | -2.93% (inactive) | –

Row | Structure (SMILES) | activity change, negative = inhibition | Potency
21 | O=C(N/N=C/c1ccccc1O)c1ccncc1 | 6.12% [at 42.5 µM] (inactive) | –
22 | Cc1cccc(C(=O)O)c1O | -7.78% [at 42.5 µM] (inactive) | –
23 | CC(C)c1ccccc1 | -15.9% (inactive) | –
24 | Cc1ccccc1 | -0.363% (inactive) | –
25 | CCCCCCOC(=O)CC(CC(=O)OCCCCCC)(OC(=O)CCC)C(=O)OCCCCCC | -4.35% (inactive) | –
26 | COc1cc(OC)c2ccc(=O)oc2c1 | -18.2% (inactive) | –
27 | C=CC(=O)OCCn1c(=O)n(CCOC(=O)C=C)c(=O)n(CCOC(=O)C=C)c1=O | 15.3% (inactive) | –
28 | C[C@]12CC[C@H]3C(=CCc4cc(O)ccc43)[C@@H]1CCC2=O | 0.816% (inactive) | –
29 | NC(=O)[C@@H]1CSSCCC(=O)N[C@@H](CCCCN=C(N)N)C(=O)NCC(=O)N[C@@H](CC(=O)O)C(=O)N[C@@H](Cc2c[nH]c3ccccc23)C(=O)N2CCC[C@H]2C(=O)N1 ([Mpa][hArg]GDWPC-NH2; disulfide 1-7) | 7.14% [at 42.5 µM] (inactive) | –
30 | CC1CCCNC1 (stereo not given) | 0.0049% (inactive) | –
31 | COC(=O)C1=C(C)NC(C)=C(C(=O)OC)C1c1ccccc1[N+](=O)[O-] | – | inactive
32 | CC(=O)Oc1ccc(C(=C2CCCCC2)c2ccc(OC(C)=O)cc2)cc1 | -8.35% [at 42.5 µM] (inactive) | –
33 | O=C(Cl)c1ccc([N+](=O)[O-])cc1 | -8.51% (inactive) | –
34 | O=C1CCCc2c1cc1ccc3cccc4ccc2c1c34 | 0.372% (inactive) | –
35 | C=C(C)C(=O)OCCO | 2.28% (inactive) | –
36 | CO[C@H]1C=CO[C@@]2(C)Oc3c(C)c(O)c4c(O)c(c5c(c4c3C2=O)=NC2(CCN(CC(C)C)CC2)N=5)NC(=O)/C(C)=C\C=C/[C@H](C)[C@H](O)[C@@H](C)[C@@H](O)[C@@H](C)[C@H](OC(C)=O)[C@@H]1C | 2.42% (inactive) | –
37 | CC(C)=CCCC(C)CC(=O)O (stereo not given) | -9.35% (inactive) | –
38 | CN1CCN2c3ccccc3Cc3ccccc3C2C1 (stereo not given) | -9.01% [at 42.5 µM] (inactive) | –
39 | CCS(=O)(=O)c1ccc(OC)c(C(=O)OC)c1 | 8.11% [at 42.5 µM] (inactive) | –
40 | O=C(/C=C/c1ccc(O)c(O)c1)O[C@@H](C(=O)O)[C@@H](OC(=O)/C=C/c1ccc(O)c(O)c1)C(=O)O | -0.677% (inactive) | –
